Source: PubChem BioAssay AID1835 (Johns Hopkins Ion Channel Center, 2009)
Out of some 2,400 compounds screened, about 750 (31%) were called active. The list shows a part of the results. Unmarked numbers belong to inactive results.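 How the source made its calls: active means median signal gain over dofetilide-blocked control wells reaching their mean plus 3 SD, so readout 1 at least 0; inactive means the rest.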

Target: Voltage-gated inwardly rectifying potassium channel KCNH2 (Homo sapiens) (UniProt Q12809)
Experiment: modulators restoring hERG flux under dofetilide – cell-based, thallium flux, duplicate retest, dofetilide IC70, confirmation (AID 1835)
Conditions: hERG cell line, FluxOR thallium flux, dofetilide-blocked; at 10 µM; stronger effect = higher value

Chain of Voltage-gated inwardly rectifying potassium channel KCNH2 (Homo sapiens) (Q12809 whole entry, looked up): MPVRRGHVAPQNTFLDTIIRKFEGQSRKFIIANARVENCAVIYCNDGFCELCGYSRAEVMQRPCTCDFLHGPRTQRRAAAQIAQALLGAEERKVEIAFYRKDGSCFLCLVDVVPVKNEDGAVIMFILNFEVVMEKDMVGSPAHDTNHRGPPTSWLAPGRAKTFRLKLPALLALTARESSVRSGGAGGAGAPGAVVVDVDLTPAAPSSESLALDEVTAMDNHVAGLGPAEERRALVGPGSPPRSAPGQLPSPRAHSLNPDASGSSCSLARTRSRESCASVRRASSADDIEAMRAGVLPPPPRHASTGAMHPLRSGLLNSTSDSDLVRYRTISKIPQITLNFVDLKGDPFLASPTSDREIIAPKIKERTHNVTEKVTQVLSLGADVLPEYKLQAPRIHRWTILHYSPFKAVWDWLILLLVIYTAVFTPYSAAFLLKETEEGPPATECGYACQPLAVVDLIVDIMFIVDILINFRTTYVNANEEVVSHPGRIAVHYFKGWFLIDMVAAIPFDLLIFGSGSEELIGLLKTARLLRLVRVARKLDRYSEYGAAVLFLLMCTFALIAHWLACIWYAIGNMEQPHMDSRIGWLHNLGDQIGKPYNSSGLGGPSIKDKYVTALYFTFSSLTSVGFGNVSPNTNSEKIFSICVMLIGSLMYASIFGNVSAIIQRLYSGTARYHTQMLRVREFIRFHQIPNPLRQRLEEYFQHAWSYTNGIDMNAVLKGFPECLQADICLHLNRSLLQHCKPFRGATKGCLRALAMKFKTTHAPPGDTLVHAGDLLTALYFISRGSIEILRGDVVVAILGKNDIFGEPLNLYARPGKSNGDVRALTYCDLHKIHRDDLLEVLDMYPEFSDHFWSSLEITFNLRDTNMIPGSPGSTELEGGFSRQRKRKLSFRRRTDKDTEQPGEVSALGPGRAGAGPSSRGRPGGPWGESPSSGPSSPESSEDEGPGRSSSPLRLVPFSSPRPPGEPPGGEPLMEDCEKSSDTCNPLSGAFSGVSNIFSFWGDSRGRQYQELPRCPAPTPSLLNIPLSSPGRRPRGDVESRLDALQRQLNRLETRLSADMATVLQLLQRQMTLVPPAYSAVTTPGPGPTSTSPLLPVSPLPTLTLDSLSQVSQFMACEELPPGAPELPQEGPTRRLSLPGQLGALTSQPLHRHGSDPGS

| Compound | activity increase over dofetilide control, less the hit threshold |
| --- | --- |
| COc1ccc(S(=O)(=O)Nc2ccc(O)c3ccccc23)cc1 | -21% |
| CCC1(C(=O)O)NC(c2cc(OC)ccc2O)C2C(=O)N(Cc3ccccc3)C(=O)C21 (stereo not drawn) | -18% |
| O=C1NC(=S)/C(=C\c2ccc(-c3ccccc3Cl)o2)S1 | -23% |
| Cc1ccc(OCC(=O)NC(=S)Nc2ccc(Br)cn2)cc1C | -13% |
| O=C(O)c1cccc(C(=O)Nc2cccc(NC(=O)C3CCCO3)c2)c1 (stereo not drawn) | -14% |
| O=C(Nc1ccccc1C(=O)O)c1ccc(NC(=O)C2CC2)cc1 | -2% |
| CN(C)C(=O)c1cc(C(=O)c2ccc(Cl)cc2Cl)c[nH]1 | -4% |
| O=C(NNC(=S)Nc1ccccc1)c1cccc(S(=O)(=O)N2CCOCC2)c1 | -12% |
| N#Cc1cccc(NC(=O)c2nc(-c3ccccc3)n(-c3ccccc3)n2)c1 | -18% |
| c1ccc(-c2ccc(-c3ccncn3)cc2)cc1 | -14% |
| Cc1ccc(Nc2nc(C)cs2)cc1 | -16% |
| COc1cc(NC(=O)CCCOc2ccc(Cl)cc2Cl)c(C(=O)O)cc1OC | -6% |
| Cc1cccc(N2CCN(C(=O)Cc3c(C(=O)O)[nH]c4ccc(Cl)cc34)CC2)c1C | -14% |
| O=C(CC1NCCNC1=O)Nc1ccc([N+](=O)[O-])cc1 (stereo not drawn) | -17% |
| O=C(NC(=S)N1CCN(c2nc(-c3ccccc3)cs2)CC1)c1cncc(Br)c1 | 12% (active) |
| COc1ccccc1C(=O)NCc1ccc2c(c1)OCO2 | -10% |
| COc1ccc(/C=N/NC(=O)c2ccncc2)cc1CN1CCCc2ccccc21 | 3% (active) |
| N#Cc1c(NC(=O)c2cc(-n3cnnc3)ccc2Cl)sc2c1CCCC2 | 5% (active) |
| CC(C)C12CN3CC(C(C)C)(CN(C1)C31C(=O)Nc3ccccc31)C2=O (stereo not drawn) | -24% |
| S=c1[nH]c(-c2ccccc2)cn1/N=C/c1cccc2ccccc12 | 2% (active) |
| O=C(O)c1ccc(Cl)cc1Nc1nc2cc(Cl)ccc2o1 | 10% (active) |
| CCc1ccc(NC(=S)Nc2cccc(OC)c2)cc1 | -26% |
| Cc1ccccc1NC(=O)C(=O)NNC(=O)COc1ccc2ccccc2c1 | 48% (active) |
| Cc1ccc(S(=O)(=O)NC(=S)NC2CCCCC2)cc1 | 3% (active) |
| CN1/C(=C/C=C(C#N)C#N)C=Cc2ccccc21 | 66% (active) |
| N#Cc1c2n(c3c(=O)n(Cc4ccc(Cl)cc4)cnc13)CCCC2 | -14% |
| CCOC(=O)C1=NN(C(=O)c2ccc(OC)cc2)C(O)(c2ccc(Cl)cc2)C1 (stereo not drawn) | 81% (active) |
| O=C(NC(=S)Nc1nc2ccccc2s1)c1cccs1 | 52% (active) |
